The source of these data is PubChem BioAssay (Tox21).

The structures appear in SMILES notation. Records with an inconclusive call do not appear. Values without a mark were called inactive. Activity calls are given as the source filed them. The call rests on the fitted dose curve.
On the % scale 0 is the no-effect control and ±100 the full control effect; potency means the concentration at half of the fitted maximal effect.

Chain of Beta-2 adrenergic receptor (Homo sapiens) (P07550 whole entry, looked up): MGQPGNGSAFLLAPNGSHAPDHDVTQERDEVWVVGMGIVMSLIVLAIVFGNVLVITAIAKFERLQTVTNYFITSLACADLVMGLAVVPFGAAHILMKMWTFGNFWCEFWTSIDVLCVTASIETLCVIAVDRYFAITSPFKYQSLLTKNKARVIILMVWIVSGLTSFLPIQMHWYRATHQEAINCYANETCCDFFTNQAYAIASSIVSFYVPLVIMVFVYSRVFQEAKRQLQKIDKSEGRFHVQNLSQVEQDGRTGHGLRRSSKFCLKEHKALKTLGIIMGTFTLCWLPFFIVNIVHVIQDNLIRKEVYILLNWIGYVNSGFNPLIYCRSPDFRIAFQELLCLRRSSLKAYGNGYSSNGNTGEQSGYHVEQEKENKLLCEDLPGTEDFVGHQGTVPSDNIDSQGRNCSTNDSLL

The target of the assay is Beta-2 adrenergic receptor (Homo sapiens) (UniProt P07550). In words: Adrenergic beta2 receptor (ADRB2) small molecule antagonists, cell-based qHTS assay (AID 1963592). Further: nearly all actives have a fitted effect of over 50% in size. Particulars: CHO-ADRB2 cells, isoproterenol-stimulated cAMP HTRF ratio, 0.5 h; series mostly up to 92.4 µM; activity change, negative = inhibition: at the top concentration. An excerpt:
U.S. Tox21 Program National Center for Advancing Translational Sciences [NCATS] Division of Preclinical Innovation [DPI] U.S. Environmental Protection Agency [EPA] National Institutes of Environmental Health Sciences [NIEHS] National Toxicology Program [NTP] U.S. Food and Drug Administration [FDA] Tox21 Assay Overview: Beta adrenergic receptors (Beta-ARs) belong to the G-protein coupled receptor (GPCR) superfamily, includes three subtypes - beta1, beta2, and beta3. Beta1-AR is the predominant receptor subtype expressed in the heart, and beta2-AR is expressed in the kidney, lung, blood vessel and in the heart, and beta3 is found in the adipocytes. Beta1 and 2 ARs couple to Gs protein and elevate cyclic adenosine mono phosphate (cAMP), which activates protein kinase A and leads to the downstream signaling responsible for the physiological actions. Beta-AR agonists or antagonists are the most prescribed therapeutic agents for heart failure and asthma, and these were one of the first target receptors for the rational drug design. Tox21 10K compound library was screened using the cAMP-Gs dynamic assay (Cisbio Bioassays, Shelton, CT) to identify agonists/antagonists of the Gs-coupled human adrenergic, beta2 receptor (ADRB2) in the CHO-ADRB2 cell line (Codex BioSolutions, Inc. Gaithersburg, MD), which stably over-expresses ADRB2. The principle of cAMP-Gs dynamic assay is based on HTRF technology, which facilitates the fluorescence resonance energy transfer (FRET) between donor Europium cryptate and acceptor d2-labeled cAMP. The cAMP generated within cells competes with the red acceptor, d2-labled cAMP, for binding to the monoclonal anti-cAMP-cryptate (Europium donor). An increase in intracellular cAMP leads to the disruption of FRET signal, and the signal is inversely proportional to the cAMP concentration. Propranolol HCl (Sigma-Aldrich, St. Louis, MO) was used as a positive control in the screening.
Tox21 Assay Protocol Summary: CHO-ADRB2 cells were dispensed at 1,000/well in 4uL assay medium into white/solid 1536-well plates (Greiner Bio-One North America Inc., Monroe, NC) using a Multidrop Combi dispenser (ThermoFisher Scientific, Waltham, MA). The assay plates were incubated at 37C and 5% CO2 for an overnight (18-20hr). Then positive control and test compounds dissolved in DMSO were transferred to the assay plates at 23nL using a Pintool station (Wako, San Diego, CA). Following the compound and positive control transfer, 1uL agonist-stimulation mix containing 1nM Isoproterenol HCl, 100uM IBMX and 25uM Ro-20-1724 was added to each well of the assay plates using BioRAPTR Flying Reagent Dispenser (FRD, Beckman Coulter, Brea, CA). The assay plates were incubated at room temperature for 0.5hr. Then 2.5ul each d2-labled cAMP and anti-cAMP-cryptate solutions were added separately to each well of the assay plates using an FRD and the assay plates were incubated at room temperature for 1hr. The fluorescence signal was measured at two different wavelengths (665nm and 615nm) using an Envision plate reader (Perkin Elmer, Shelton, CT). Data were expressed as the ratio of 665 nm/615 nm.
A general note: Quantitative high-throughput screening tests each substance at several concentrations.
With `COc1ccnc(CS(=O)c2nc3ccc(OC(F)F)cc3[nH]2)c1OC` (stereo not given), the “activity change, negative = inhibition” value was -1.14% [at 42.5 µM].

Consider `CC(C)(O)c1ccc(C(C)(C)O)cc1`, for which the “activity change, negative = inhibition” value is 1.68%. `NC(=O)c1c(Cl)cccc1Cl`: the “activity change, negative = inhibition” value is 1.43%. As for `CO[C@@]1(NC(=O)Cc2cccs2)C(=O)N2C(C(=O)O)=C(COC(N)=O)CS[C@@H]21`, the “activity change, negative = inhibition” value was -0.611% [at 42.5 µM].

`COc1ccc(/C=C/c2cc(OC)cc(=O)o2)cc1`: the “activity change, negative = inhibition” value is 5.29% [at 42.5 µM]. On the same count and under the same terms, the value for `COc1nc(N)nc2c1ncn2[C@@H]1O[C@H](CO)[C@@H](O)[C@@H]1O` was -17.1% [at 42.5 µM]; that for `c1cc(OCC2CO2)cc(OCC2CO2)c1` (stereo not given) was 1.92%; that for `OC[C@H]1O[C@@H](OCCc2ccc(O)cc2)[C@H](O)[C@@H](O)[C@@H]1O` was 1.96% [at 42.5 µM]. Take `CCOC(=O)c1ccc(N(C)C)cc1`: the “activity change, negative = inhibition” value was 0.372%. `CCO[C@H](Cc1ccc(OCCc2ccc(OS(C)(=O)=O)cc2)cc1)C(=O)O`: the “activity change, negative = inhibition” value is 4.84% [at 42.5 µM]. With `Oc1cc(Cl)cc(Cl)c1Cl`, the “activity change, negative = inhibition” value is -20.6%. Still for that read-out and setting: the value for `CC(C)=CCC[C@](C)(O)[C@@H]1CC=C(C)CC1` was -9.13%; that for `NC(=O)Nc1nc2ccccc2[nH]1` was 1.22%; that for `CCOc1ccc(O)cc1` was -1.64%. Consider `O=C(Nc1cccc(C(F)(F)F)c1)c1cc(Br)cc(Br)c1O`, for which the Potency was 61.1 µM (active). Consider `Brc1ccccc1-c1ccccc1`, for which the “activity change, negative = inhibition” value was -5.32%.

With `CC1(C)C(=O)NC(=O)N1CO`, the “activity change, negative = inhibition” value is -9.66%.

Consider `CCCC(=O)OC/C=C(\C)CCC=C(C)C`, for which the “activity change, negative = inhibition” value is -10.4%.

Turning to `CO[Si](OC)(c1ccccc1)c1ccccc1`, the “activity change, negative = inhibition” value is -11.7%. For `Cc1ccc(N/N=c2\c(=O)cc/c(=N\Nc3ccc(S(=O)(=O)O)cc3)c2=O)c(C)c1`, the “activity change, negative = inhibition” value is -17.4%. Turning to `Cc1cc(C)c(C)c(C)c1`, the “activity change, negative = inhibition” value was -9.63%. Same read-out and setting: the value for `CCN1CCN(C(=O)N[C@@H](C(=O)N[C@@H]2C(=O)N3C(C(=O)O)=C(CSc4nnnn4C)CS[C@H]23)c2ccc(O)cc2)C(=O)C1=O` was -6.07% [at 42.5 µM]; that for `OCCN1CCN(CC/C=C2/c3ccccc3Sc3ccc(C(F)(F)F)cc32)CC1` was -2.17% [at 42.5 µM]; that for `C=CC(=O)N1CCOCC1` was -14.5%.

On to `O=C1c2ccccc2C(=O)c2c(O)c(O)cc(O)c21`, for which the “activity change, negative = inhibition” value was -6.06%. The same measure, in the same setting: the value for `Cc1nn(C)c(Oc2ccccc2)c1/C=N/OCc1ccc(C(=O)OC(C)(C)C)cc1` was 1.43%. For `O=c1cc(-c2ccc(O)cc2)oc2cc(O)cc(O)c12`, the Potency entry was “inactive”.

As for `Nc1c[n+](N2CCOCC2)no1`, the “activity change, negative = inhibition” value was 4.22% [at 42.5 µM]. Regarding `COC(=O)C1=C(C)NC(COC(N)=O)=C(C(=O)OC(C)C)C1c1cccc(Cl)c1Cl` (stereo not given), the “activity change, negative = inhibition” value was -20.9% [at 42.5 µM]. In the case of `CC(C(=O)O)c1ccc2c(c1)[nH]c1ccc(Cl)cc12` (stereo not given), the “activity change, negative = inhibition” value was -6.46% [at 42.5 µM]. `Cc1c(C)c2c(c(C)c1OC(=O)c1cccnc1)CC[C@@](C)(CCC[C@H](C)CCC[C@H](C)CCCC(C)C)O2`: the “activity change, negative = inhibition” value is -12.2% [at 42.5 µM].

For `Cc1cccc(Nc2ccccc2)c1`, the “activity change, negative = inhibition” value is -7.32%. For the compound `CCC(C)N` (stereo not given), the “activity change, negative = inhibition” value is 3.83%. Turning to `c1cnc(N2CCN(Cc3ccc4c(c3)OCO4)CC2)nc1`, the “activity change, negative = inhibition” value was -0.469% [at 42.5 µM]. Turning to `CCCCCCCCCCCCOC(C)=O`, the “activity change, negative = inhibition” value was 6.43%. Take `COc1cc(C(C)(C)C)c(O)c(C(C)(C)C)c1`: the “activity change, negative = inhibition” value is -8.39%. The same measure, in the same setting: the value for `COc1cc(Cl)ccc1Oc1ccc(Cl)cc1Cl` was 11.6%; that for `CCCCOc1ccc(CC(=O)NO)cc1` was 1.91% [at 42.5 µM]. On the same count and under the same terms, the value for `Oc1ccc(-c2ccccc2)c(Cl)c1` was -15.7%; that for `OC[C@H]1O[C@@H](n2cnc3c(=S)nc[nH]c32)[C@H](O)[C@@H]1O` was 1.06% [at 42.5 µM].
